Results from PubChem BioAssay AID1030 (National Center for Advancing Translational Sciences (NCATS), 2008).
The campaign covered roughly 220,000 compounds. About 16,000 (7.3%) were called active. Where a call stands in place of a potency, no number is given. Not shown: some 25% with an inconclusive outcome. Calls come from the whole dose curve; as a rule, active = well fitted inhibition curve with a large enough effect (not every such curve was filed as active); inconclusive = small, poorly fitted or top-dose-only effect, or another doubt; inactive = no such curve, though single readings can be large or run the other way. For the sample, actives were picked, then their nearest neighbours and some compounds at random.

target: Aldehyde dehydrogenase 1A1 (Homo sapiens) (UniProt P00352); experiment: qHTS Assay for Inhibitors of Aldehyde Dehydrogenase 1 (ALDH1A1); conditions: Purified ALDH1A1, NADH fluorescence, propionaldehyde substrate; series mostly up to 75.3 µM
Potency is the fitted concentration of half-maximal effect.

Aldehyde dehydrogenase 1A1 (Homo sapiens), sequence (P00352 whole entry, looked up): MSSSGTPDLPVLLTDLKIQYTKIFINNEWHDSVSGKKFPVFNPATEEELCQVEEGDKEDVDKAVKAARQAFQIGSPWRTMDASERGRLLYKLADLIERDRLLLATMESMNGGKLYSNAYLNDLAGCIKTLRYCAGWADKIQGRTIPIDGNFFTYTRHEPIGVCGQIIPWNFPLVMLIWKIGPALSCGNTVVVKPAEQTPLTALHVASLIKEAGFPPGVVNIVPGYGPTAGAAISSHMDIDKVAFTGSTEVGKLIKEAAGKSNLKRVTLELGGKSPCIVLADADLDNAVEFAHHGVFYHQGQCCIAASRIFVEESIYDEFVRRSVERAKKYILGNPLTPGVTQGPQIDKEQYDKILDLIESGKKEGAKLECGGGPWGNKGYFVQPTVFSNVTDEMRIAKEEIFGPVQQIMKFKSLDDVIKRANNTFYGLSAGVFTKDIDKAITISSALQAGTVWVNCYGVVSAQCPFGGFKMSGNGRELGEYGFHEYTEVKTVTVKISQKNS

Row | SMILES | Potency | activity, negative = inhibition
1 | Cc1nnc(SCCCn2c(N3CCCCC3)nc3c2c(=O)[nH]c(=O)n3C)s1 | 14.1 µM (active) | 
2 | CC(C)(C)NCC(O)COc1cccc2[nH]c(=O)[nH]c12 (configuration not stated) | inactive | 
3 | COc1cc2c(cc1OC)CC1(CCCCC1)N=C2 | inactive | 
4 | O=C(CSc1c2c(nc3ccc(Cl)cc13)CCCC2)NCc1ccco1 | inactive | 
5 | COc1ccc(C2C(C#N)=C(N)N(c3ncn[nH]3)C3=C2C(=O)CCC3)cc1 (configuration not stated) | inactive | 
6 | O=C1CCC/C(=N\NC(=O)NC2CCCCC2)C1 | inactive | 
7 | C=CCC1CCC(=O)N2CCCC12 (configuration not stated) | inactive | 
8 | Cc1nn(CCOc2ccc(Br)cc2)c(C)c1[N+](=O)[O-] | inactive | 
9 | CCC(C)NC(=O)CCCc1ccccc1 (configuration not stated) | inactive | 
10 | COc1ccc(S(=O)(=O)N(C)C)cc1NC(=O)CSc1ncccn1 | inactive | 
11 | CCOC(=O)CN1C(=O)N[C@@H](c2ccc(Br)cc2)C(C(C)=O)=C1C | inactive | 
12 | COc1ccc(C(=O)NC(=S)Nc2ccccc2N2CCN(S(C)(=O)=O)CC2)cc1OC | 0.501 µM (active) | 
13 | CCn1cc(C(=O)N2CCN(C3CCCCC3)CC2)c2cc(OC)c(OC)cc2c1=O | inactive | 
14 | CCOC(=O)C1=C(C)c2ccccc2OC1C(=O)OCC (configuration not stated) | inactive | 
15 | CCSc1nnc(NC(=O)c2ccc(C)cc2)s1 | inactive | 
16 | O=C(Nc1ccc(Cl)cc1)Nc1ccc(Oc2cccnc2)nc1 | inactive | 
17 | O=C(CC12CC3CC(CC(C3)C1)C2)NCc1ccco1 | inactive | 
18 | Cn1ncc(N2CCN(S(=O)(=O)c3ccc(Br)cc3)CC2)c(Cl)c1=O | inactive | 
19 | Cc1ccc(Cl)c(NC(=O)CN(C)CC(=O)Nc2ccc(F)c(F)c2F)c1Cl | inactive | 
20 | COCCC(=O)Nc1ccc2c(c1)CN(C(=O)CCOC)CC2 | inactive | 
21 | NC(=O)C1=C[C@H](c2csc3ccccc23)C[C@H](OCc2ccc(CO)cc2)O1 | 8.91 µM (active) | 
22 | COc1ccc(N2CCN(c3ccc([N+](=O)[O-])cc3Cl)CC2)cc1 | inactive | 
23 | COC(=O)C1=C(C)N(C)C(=S)NC1c1cc(OC)ccc1OC (configuration not stated) | inactive | 

Row | SMILES | Potency | activity, negative = inhibition
24 | CC(C)(C)n1cnnc1Sc1ccc([N+](=O)[O-])cn1 | inactive | 
25 | O=C(N/N=C1\CCSC1)c1cc(Cl)ccc1O | inactive | 
26 | O=C(O)c1ccn(COc2ccc(Br)cc2)n1 | inactive | 
27 | COc1ccc(-c2csc(NC(=O)COC(=O)Cc3ccc(Cl)cc3Cl)n2)cc1 | inactive | 
28 | O=C(Cn1cnc([N+](=O)[O-])n1)NCCc1ccccc1 | inactive | 
29 | CCc1nc2sc(C(=O)O)c(N)c2c2c1CCCC2 | inactive | 
30 | C/C(N)=C(/C#N)C(=O)COC(=O)CNS(=O)(=O)c1ccc(C)cc1 | inactive | 
31 | Cc1ccc(C(=O)N2CCCC(c3ccccc3)=N2)cc1 | inactive | 
32 | O=[N+]([O-])/C(N=Nc1ccccc1)=N\Nc1ccccc1 | 14.1 µM (active) | 
33 | Cc1nc(-c2ccc(Cl)cc2)sc1C(=O)CBr | 12.6 µM (active) | 
34 | CC(C)(C)c1cc(C(=O)N/N=C/c2ccc([N+](=O)[O-])s2)n[nH]1 | inactive | 
35 | COc1ccc(C/C(N)=N/OC(=O)c2ccco2)cc1OC | inactive | 
36 | CC1(C)NC(=O)N(CCOc2cccc(Oc3ccccc3)c2)C1=O | inactive | 
37 | CCCCCC(=O)NC(=S)NNC(=O)c1ccc([N+](=O)[O-])cc1 | 14.1 µM (active) | 
38 | C#CCCOC(=O)N1C2=NC(C(=O)OC)=C(C(=O)OC)[C@@H]3N(C)c4ccc(OC)cc4[C@]23C[C@H]1C(=O)OC |  | 4.88% [at 13.5 µM] (inactive)
39 | CNc1ccc([N+](=O)[O-])cc1C(=O)O | inactive | 
40 | CC(NC(=O)c1ccc(N2CCNCC2)c([N+](=O)[O-])c1)C12CC3CC(CC(C3)C1)C2 (configuration not stated) | inactive | 
41 | COc1cccc2c1OCC1COc3c(c(=O)n(C)c(=O)n3C)C21 (configuration not stated) | inactive | 
42 | O=[N+]([O-])c1ccc(N2CCSCC2)cc1O | inactive | 
43 | CCOC(=O)/C(C#N)=C/c1cn(CCC(=O)O)nc1-c1ccc(Br)cc1 | inactive | 
44 | CC(C)(C)c1cnnn1-c1ccc([N+](=O)[O-])cc1 | inactive | 
45 | c1nnc2c3c4c(sc3ncn12)CCC4 | inactive | 
46 | CC(C)Oc1ccc(CC(=O)NNC(=S)Nc2ccc(Br)cc2)cc1 | 10 µM (active) | 

Row | SMILES | Potency | activity, negative = inhibition
47 | CCS(=O)(=O)C1=NSC2=NC(=O)/C(=C\c3cc(C)n(-c4cccc(OC)c4)c3C)C(=N)N21 | 20 µM (active) | 
48 | COc1ccc(C2C(C(C)=O)=C(O)C(=O)N2Cc2cccnc2)cc1 (configuration not stated) | inactive | 
49 | Cn1ccc(=NC=C(C#N)C#N)c2ccccc21 | inactive | 
50 | Cc1ccc2c(c1)C1CN(C)CCC1N2C(=S)Nc1ccc(OC(F)F)cc1 (configuration not stated) | inactive | 
51 | O=c1c2ccccc2c(-c2ccccc2)nn1-c1ccccn1 | inactive | 
52 | CS(=O)(=O)c1ccc2nc(NC(=O)CN3CCCCCC3)sc2c1 | inactive | 
53 | COc1ccc(C(CCN(Cc2ccc(OC)c(OC)c2)C(=O)CCl)c2ccccc2)cc1 (configuration not stated) | 3.55 µM (active) | 
54 | Cc1ccc(C(=O)N2CCN(C(=O)N3CCOCC3)CC2)cc1 | inactive | 
55 | CCCCN1C(=O)/C(=C2/C=CC=CN2C)SC1=S | 22.4 µM (active) | 
56 | CN1CCN(CC(=O)C23CC4CC(CC(C4)C2)C3)CC1 | 20 µM (active) | 
57 | C#CCOCCOCCOCCNc1nc(N2CCN(C(=O)[C@H](CCC(=O)O)n3cc(C(N)CO)nn3)CC2)nc(N2CCN(C(=O)[C@H](Cc3ccc(O)cc3)n3cc(C(N)[C@H](C)CC)nn3)CC2)n1 (some centres not stated) | inactive | 
58 | FC(F)(F)c1cccc(-c2nc(COc3ccc(Cl)cc3Cl)no2)c1 | inactive | 
59 | COc1ccccc1-n1c(=S)[nH]c2c(sc(=S)n2-c2ccc(C)cc2C)c1=O | 8.91 µM (active) | 
60 | Cc1nc2ccccc2c(=O)n1CCCn1ccnc1 | inactive | 
61 | O=C(CSc1nnc(-c2cccnc2)n1Cc1ccco1)c1ccc(Cl)cc1 | inactive | 
62 | CCc1[nH]nc(C(=O)N2CCCC(CNS(=O)(=O)c3cccs3)C2)c1C (configuration not stated) | inactive | 
63 | CCN(CC)S(=O)(=O)c1ccc(N2CCOCC2)c(C(=O)O)c1 | inactive | 
64 | O=Cc1cn(Cc2ccccc2)nc1-c1cccnc1 | inactive | 
65 | CCOc1ccc(S(=O)(=O)Nc2ccc(S(=O)(=O)Nc3cc(OC)ccc3OC)cc2)cc1 | 10 µM (active) | 
66 | CCOC(=O)C1C(=O)NCC1c1ccccc1 (configuration not stated) | inactive | 
67 | Cc1c(NC(=S)Nc2ccccc2)c(=O)n(-c2ccccc2)n1C | inactive | 
68 | N#Cc1ccc(CSc2nnc(-c3ccccn3)n2-c2ccc(Cl)cc2)cc1 | inactive | 
69 | Cc1cccc(COc2ccccc2/C=N/Nc2ccc([N+](=O)[O-])cc2)c1 | inactive | 

Row | SMILES | Potency | activity, negative = inhibition
70 | O=C(COC(=O)c1cnccn1)Nc1cccc2ccccc12 | inactive | 
71 | Cc1cccc(-n2c(C)cc(/C=N/NC(N)=S)c2C)c1 | 3.16 µM (active) | 
72 | Cc1cccc(C2c3[nH]c4ccccc4c3CCN2C(=O)c2cc(-c3cccn3C)n[nH]2)n1 (configuration not stated) | inactive | 
73 | O=C1COc2ccc(C(=O)COC(=O)c3cccnc3Cl)cc2N1 | inactive | 
74 | CCSc1ccccc1C(=O)Nc1ccc2c(c1)OCO2 | inactive | 
75 | COc1cc(/C=N/O)cc(Br)c1OS(=O)(=O)c1ccc(C)cc1 | 1.58 µM (active) | 
76 | CC1CCCN(CC(O)COCc2ccccc2)C1 (configuration not stated) | inactive | 
77 | Fc1ccc(Cn2nnnc2C(c2cccs2)N2CCCCCC2)cc1 (configuration not stated) | 7.94 µM (active) | 
78 | O=C1C=CC(=O)N1c1ccc(N2CCCCC2)cc1 | 0.251 µM (active) | 
79 | COc1ccccc1Cn1c(C)nnc1-c1cnn(C)c1N | inactive | 
80 | Cn1c(=O)c2c(nc(NCCc3ccccc3)n2Cc2ccccc2)n(C)c1=O | inactive | 
81 | Cc1ccc(NC(=O)Nc2nnc(-c3ccncc3)s2)cc1 | inactive | 
82 | CCN(CCn1cccn1)C(=O)CC1C(=O)NCCN1Cc1cccc(OC)c1OC (configuration not stated) | inactive | 
83 | COc1cccc([C@@H]2Oc3ccc(Br)cc3C(=O)[C@H]2OC(=O)NCc2ccc3c(c2)OCO3)c1 | inactive | 
84 | C=CCOc1c(CNn2cn[nH]c2=S)cccc1OC | inactive | 
85 | O=S(=O)(c1ccccc1)c1nc(-c2ccccc2F)oc1NCc1cccnc1 | inactive | 
86 | Cc1cnc(NC(=O)CSc2nnc(-c3ccc(Cl)cc3Cl)n2N)s1 | 20 µM (active) | 
87 | Cc1cccc2cc(CN(Cc3nnnn3Cc3ccccc3)C3CCCC3)c(=O)[nH]c12 | 15.8 µM (active) | 
88 | O=C(CSc1nnc(-c2ccc([N+](=O)[O-])cc2)o1)Nc1ccccn1 | inactive | 
89 | NNC(=O)C1CC(O)CN1S(=O)(=O)c1ccc(Cl)cc1 (configuration not stated) | inactive | 
90 | CCN1CCN(CC(=O)Nc2sc3c(c2C#N)CCC3)CC1 | inactive | 
91 | Cc1cccc(CN2CCN(Cc3cnn(-c4ccccc4F)c3)CC2CCO)n1 (configuration not stated) | inactive | 
92 | CCCCN(C)C(=O)c1ccc2c(c1)N(CC)C(=O)c1ccccc1S2(=O)=O | inactive | 

Row | SMILES | Potency | activity, negative = inhibition
93 | CN(C)c1ccc(C=C2C(=O)OC3(CCCC3)OC2=O)cc1 | 0.251 µM (active) | 
94 | COc1ccccc1NC(=O)C1=C(C)NC2=C(C(=O)CCC2)C1c1ccc(C)o1 (configuration not stated) | inactive | 
95 | O=C(c1cn2ccccc2n1)N1CCc2c([nH]c3ccccc23)C1c1ccccn1 (configuration not stated) | inactive | 
96 | CN(C)S(=O)(=O)c1cccc(NC(=O)COC(=O)/C=C/c2cccs2)c1 | inactive | 
97 | Cc1ccc(NC(=O)CSc2nnc(COc3ccccc3C)o2)cc1 | inactive | 
98 | COc1ccc(C(=O)NC2CCN(C(=S)Nc3ccccc3)CC2)cc1 | inactive | 
99 | COc1ccccc1OCCNC(=O)c1cc([N+](=O)[O-])cc([N+](=O)[O-])c1 | inactive | 
100 | CCOc1cc(N2CCOCC2)c(OCC)cc1NC(=O)C1=NN(c2cccc(C)c2)C(=O)CC1 | inactive | 
101 | Cc1cc(C(C)(C)C)cc(C)c1N | inactive | 
102 | O=C(Nc1ccc(F)cc1)C1CCN(C(=O)c2ccc([N+](=O)[O-])cc2)CC1 | inactive | 
103 | CCN(CC)C(=O)C(=O)Nc1cccc(Br)c1 | inactive | 
104 | CCCCNC(=O)C1CCC(CNS(=O)(=O)c2ccc(NC(C)=O)cc2)CC1 (configuration not stated) | inactive | 
105 | Cc1cccc(C(=O)N2CCCN(C(=O)c3cccc(C)c3)CC2)c1 | inactive | 
106 | CCOC(=O)/C(=N\Nc1ccccc1[N+](=O)[O-])c1csc(Nc2ccccc2)n1 | inactive | 
107 | CC(C)OC(=O)CN1C(=O)c2ccccc2C1=O | inactive | 
108 | Cc1ccnc(NC(=O)Cn2ccc([N+](=O)[O-])n2)c1 | inactive | 
109 | O=C1NC2(CCCCCC2)C(=O)N1CCS(=O)(=O)Oc1ccccc1 | inactive | 
110 | CN1CCN(C(=O)N2c3ccccc3CCc3ccccc32)CC1 | inactive | 
111 | CC1=C(C(=O)Nc2ccc(Cl)cc2)C(c2ccco2)NC(=O)N1 (configuration not stated) | inactive | 
112 | OC1CCCN(c2ncnc3c2nnn3Cc2c(F)cccc2Cl)C1 (configuration not stated) | 7.94 µM (active) | 
